The list is not random: actives were taken first. Their share in the collection is about 8.1%.
KB-3-1 tox – qHTS assay for MDR1-selective chemotherapeutics: Primary screen using the parental adenocarcinoma cell KB-3-1 | hit rate 1.4% among 400,000 | Potency, µM (titrated, usually from 46.1 µM), most hits filed as cytotoxic | KB-3-1 viability, CellTiter-Glo ATP luminescence, 72 h; note: % is set by controls: 0 for no effect and ±100 for the full control effect; nearly all actives have a fitted effect of over 60% in size
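Screening of KB-3-1 cells (DMEM, 10% FBS, phenol-red free) ran from lowest to highest compound concentration; after 72 h at 37 °C viability was read luminescently and curves fitted.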
SW480 rereplic – A quantitative high throughput screen for small molecules that induce DNA re-replication in SW480 colon adenocarcinoma cells; SW480 DNA re-replication, Hoechst DNA content imaging, 48 h; Potency, µM (top dose mostly 46.1 µM), without a hit: top-dose re-replication activation, hits mostly activators; hit rate 1.8% among 340,000; note: % of control where 0% means no effect; nearly all actives have a fitted effect of over 55% in size
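Compounds, transferred as 23 nL by pin tool, were incubated with cells for 48 hr; DNA content per nucleus was then quantified by Hoechst staining and fluorescence plate imaging.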
KB-V1 cytotox – qHTS assay for MDR1-selective chemotherapeutics: Primary screen using the drug-selected MDR subline cells KB-V1; KB-V1 MDR cells viability, CellTiter-Glo, 72 h; Potency, µM (doses to about 46.1 µM), hits mostly cytotoxic; hit rate 3.4% among 400,000; AID 1347076, 2019; note: % is set by controls: 0 for no effect and ±100 for the full control effect; nearly all actives have a fitted effect of over 60% in size
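Cytotoxicity toward P-gp-expressing KB-V1 cells was determined as loss of CellTiter-Glo luminescence after 72 h at 37 degrees C. Compounds were tested in quantitative HTS format across a concentration range, with curves fitted to normalized data.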
ELG1 repair inh – qHTS screen for small molecules that inhibit ELG1-dependent DNA repair in human embryonic kidney (HEK293T) cells expressing luciferase-tagged ELG1 | Potency, µM (titrated, usually from 46.1 µM), without a hit: at the highest dose activity change, negative = inhibition, actives largely listed as inhibitors | hit rate 2.3% among 330,000 | AID 504467, 2011 | HEK293T ELG1-luciferase reporter, luminescence, 16 h; DNA damage induced by 5-fluorouridine; note: % is set by controls: 0 for no effect and ±100 for the full control effect; nearly all actives have a fitted effect of over 55% in size
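Step one: seed 2,000 cells per well. Step two: pin-transfer compound or DMSO alongside 5-fluorouridine. Step three: incubate 16 hr, 37 °C, 5% CO2. Step four: add ONE-Glo, wait 30 min, read luminescence.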
MCF10A rerep – A quantitative high throughput screen for small molecules that induce DNA re-replication in MCF 10a normal breast cells. MCF 10A DNA re-replication, Hoechst nuclear intensity, 48 h. AID 624296, 2012. Potency, µM (highest dose often 46.1 µM), without a hit: at the highest dose activity, positive = re-replication, usual class: activators. hit rate 2.9% among 350,000; note: % of control where 0% means no effect; nearly all actives have a fitted effect of over 50% in size
* hit, by the source's call; i = inactive; ? = inconclusive; . = no result shown; ! = not confirmed by another sample; [ ] = remark or other dose. Calls come from the whole dose curve; as a rule, active = well fitted curve in the direction sought with a large enough effect; inconclusive = small, poorly fitted or top-dose-only effect, or another doubt; inactive = no such curve, though single readings can be large; an effect the other way counts as inactive or inconclusive. Potency is the fitted concentration of half-maximal effect.

SMILES | KB-3-1 tox | SW480 rereplic | KB-V1 cytotox | ELG1 repair inh | MCF10A rerep
O=C(NC1CCCCCCC1)C1=COCCO1 | i | 2% | i | ? | 0%
CC(=O)c1ccc(-c2ccc(C(=O)NCC(c3ccc(F)cc3)N3CCOCC3)o2)cc1 (stereo unspecified) | i | ? | i | -15% | 10%
C=CCNC(=O)C(=O)N/N=C/c1ccco1 | i | -5% | i | 13% | -3%
C[C@@]12C(=O)Nc3ccc(Br)cc3C(=O)N1[C@H]1c3ccccc3OC[C@@H]1[C@@H]2c1ccccc1 | i | 0% | ? | 13% | ?
CC(=O)N1CCc2c(sc3c2c(=O)n(-c2ccc(F)cc2)c(=O)n3Cc2ccc(C#N)cc2)C1 | i | . | i | . | .
C=CCNC(=O)c1c(N)n(-c2cccc(S(N)(=O)=O)c2)c2nc3ccccc3nc12 | ? | 4.1µM* | i | 9.2µM* | 3.3µM*
CCCCCCCCCc1nc2sc3c(c2c(=O)n1NC(=O)c1ccccc1[N+](=O)[O-])CC(C)(C)OC3 | i | 0% | ? | ? | 2.9µM*
Cc1cc(OCC(=O)Nc2ccc3oc(-c4ccncc4)nc3c2)ccc1Cl | i | -17% | i | . | 0%
Cc1nc(N2CCN(c3ccccc3)CC2)c2c3c(sc2n1)CCC3 | . | . | . | -30% | .
O=S(=O)(c1cc(-c2nnc(-c3ccc(Br)cc3)o2)ccc1Br)N1CCCCCC1 | ? | 2% | i | 21µM* | 24%
CC1(C(=O)NCc2cccs2)Cc2c(-c3ccccc3)ccnc2O1 (stereo unspecified) | 5.8µM* | . | ? | . | .
Cc1cc(C(=O)CSc2nnc(-c3ccc(F)cc3)o2)c(C)n1CC1CCCO1 (stereo unspecified) | i | -7% | ? | ? | 2%
COc1ccccc1NC(=S)N1CCNC(=O)C1CC(=O)Nc1cccc(C)c1 (stereo unspecified) | i | -3% | ? | 5% | -2%
Cc1cc2c(cc1C)NC(CC(=O)Nc1ccccc1)C(=O)N2 (stereo unspecified) | i | . | i | . | .
CC(C)NC(=O)/C(C#N)=C/c1ccc2c(c1)OCCO2 | i | -2% | ? | ? | 14%
Cc1ccc(Cl)cc1N1CCN(C(=O)Cc2csc(Nc3nc(=S)[nH]c4ccccc34)n2)CC1 | i | 13% | ? | 0% | ?
CCCCCCCCCCCCCCCCC(C(=O)O)C(O)(CC(=O)O)C(=O)O (stereo unspecified) | . | 0% | . | . | 30µM*
CCC1CCCCN1CCN1C(=O)C2C(C(=O)Nc3ccc(OC)cc3)C3C=CC2(O3)C1C(=O)NC1CCCCC1 (stereo unspecified) | i | 17% | i | ? | 9.2µM*
COc1cccc(C(=O)Nc2ccc(C3CC3(Cl)Cl)cc2)c1 (stereo unspecified) | ? | ? | i | ? | 14%
CN1CCN(c2ccc(C(F)(F)F)cc2NC(=O)Nc2ccccc2)CC1 | i | 29% | i | 6% | 0%
CC(C)CCNC(=O)C1CCN(c2nc3ccccc3o2)CC1 | ? | -3% | 13µM* | ? | -6%
C=CCc1cc2c(oc(=O)c3ccccc32)c(C)c1O | i | 5% | i | 23% | -40%
COc1ccc(CNC(=O)C(=O)NCC(c2cccs2)S(=O)(=O)c2ccc(F)cc2)cc1 (stereo unspecified) | i | . | i | . | .
CC(C)NC(=O)NC(=O)COC(=O)c1ccc(S(=O)(=O)NCc2ccco2)cc1 | i | -2% | i | 4% | 4%
OCCN=c1cc(-c2ccccc2)oc2ccc(Cl)cc12 | ? | ? | 16µM* | ? | ?
SMILES | KB-3-1 tox | SW480 rereplic | KB-V1 cytotox | ELG1 repair inh | MCF10A rerep
Cc1ccc(N(Cc2ccc(C(=O)NCCSc3ccccn3)cc2)S(C)(=O)=O)cc1C | i | 1% | 21µM* | 9.2µM* | 3%
Cc1cc(C)c(C)c(N=Nc2nc3ccccc3n2C)c1C | ? | ? | ? | ? | 21%
O=c1oc(C2(O)CCCCC2)cc2ccccc12 | i | -2% | i | 3% | 3%
Cc1ccc(C(=O)N2CCN(c3ccc(NC(=O)COc4ccccc4C)cc3)CC2)cc1 | 18µM* | 4% | ? | ? | 9%
CCCn1c(NC(=O)c2ccc([N+](=O)[O-])o2)nc2ccccc21 | i | 21µM* | ? | ? | ?
Cc1ccccc1-n1c(-c2ccc(Cl)cc2)cnc1SCC(=O)NC1CCS(=O)(=O)C1 (stereo unspecified) | i | -2% | 18µM* | 13% | 10%
Cc1cccc(OCC(=O)NCc2nc(-c3ccccc3)no2)c1 | i | -5% | i | -7% | -9%
CC(C)Cn1c(SCC(=O)Nc2cccc(S(N)(=O)=O)c2)nc2ccccc2c1=O | i | 6% | i | 16µM* | -2%
CC1CCN(c2c(NCc3ccc(C(=O)N4CCc5ccccc54)cc3)c(=O)c2=O)CC1 | 1.6µM* | 6.5µM* | i | ? | 3.7µM*
O=C(/C=C/c1ccc(O)cc1)c1ccccc1 | i | 30% | i | ? | ?
Cn1cc([N+](=O)[O-])c(C(=O)Nc2cc(Oc3cccnc3)cc([N+](=O)[O-])c2)n1 | ? | 10µM* | ? | 3.2µM* | 9.2µM*
Nc1ccc(-c2nc3ccc(N)cc3[nH]2)cc1 | i | 5% | i | ? | 0%
CC1CC(C)CN(S(=O)(=O)c2ccc(NC(=O)[C@@H]3CCCN3C(=O)c3cccs3)cc2)C1 (stereo partly specified) | i | -2% | i | 8% | 9%
Cc1cc(C)n(Cc2ccc(NC(=O)c3ccc(COc4ccccc4Br)cc3)cc2)n1 | 16µM* | 19% | 2.6µM* | ? | 51%
Cc1ccc(-c2nn(CC(=O)N(C)C)c(=O)c3ccccc23)cc1S(=O)(=O)N(C)C | i | -11% | i | -2% | 2%
COc1ccc(C(C)=NNc2ccc([N+](=O)[O-])cc2S(=O)(=O)Nc2ccccc2C(=O)O)c(OC)c1 | i | ? | i | -2% | 9.2µM*
O=C(COc1ccccc1Br)N1CCN(c2ccccc2)CC1 | i | 7% | 18µM* | -3% | 14%
COc1cc(/C=C/C(=O)c2ccc(O)cc2)ccc1OCC#N | 6.5µM* | . | 18µM* | ? | ?
Cc1ccc(-n2c(SCC(=O)Nc3cccc(S(N)(=O)=O)c3)nc3ccccc32)cc1 | 15µM* | 17% | i | ? | 16µM*
O=C(Nc1ccccc1Cl)C1CCCN(S(=O)(=O)c2ccc(F)cc2)C1 (stereo unspecified) | i | 1% | i | -23% | 7%
C/C(=N\N=C1\NC(=O)C(Cc2ccccc2)S1)c1ccccc1 (stereo unspecified) | i | -104% | i | -12% | ?
CC(C)(C)n1ncc2c(=O)n(CC(=O)c3ccccc3)cnc21 | i | -7% | 15µM* | ? | 0%

Compound activity (PubChem)
